The values below come from PubChem BioAssay (Tox21).

Experiment [1] is described as follows: A CellTox Green Cytotoxicity Assay to monitor cytotoxicity in HEK293 cells - 32 hour (AID 1224881). Also: nearly all actives have a fitted effect of over 40% in size. Also: potency is read from the fitted curve at half-maximal effect. The method in brief: (§1)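 Each value comes from one timepoint of a single continuous run in which HEK293 cells with CellTox Green were exposed to compound for up to 40 h at 37 C, dye fluorescence rising with cell death.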
Experiment [2] in a line: A CellTox Green Cytotoxicity Assay to monitor cytotoxicity in HepG2 cells - 0 hour (AID 1224882). Also: nearly all actives have a fitted effect of over 35% in size. The gist of the method:
(§2)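 Continuous culture of HepG2 cells with a membrane-impermeant DNA dye; rising fluorescence marks dead cells. Compound exposure lasted up to 40 h at 37 C, with reads every 8 h from 0 h.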

Experiment [3] in a line: A CellTox Green Cytotoxicity Assay to monitor cytotoxicity in HepG2 cells - 32 hour (AID 1224883). Also: nearly all actives have a fitted effect of over 50% in size. Also: potency is read from the fitted curve at half-maximal effect. The method in brief:
as §2

Experiment [4] can be described thus: A CellTox Green Cytotoxicity Assay to monitor cytotoxicity in HEK293 cells - 8 hour (AID 1224884). Also: nearly all actives have a fitted effect of over 35% in size. Also: potency is read from the fitted curve at half-maximal effect. The gist of the method:
as §1

Experiment [5] can be described thus: qHTS RealTime-Glo MT Cell Viability Assay in HepG2 cells - 16 hour (AID 1224885). Also: nearly all actives have a fitted effect of over 50% in size. Also: potency is read from the fitted curve at half-maximal effect. The method in brief: (§3)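 HepG2 suspension premixed with RealTime-Glo reagents is plated at 600 cells per well and left 5 h at 37 C/5% CO2. Compounds in DMSO then go in, and bioluminescence reflecting viable cell number is recorded over 40 h.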
In general terms: Quantitative high-throughput screening tests each substance at several concentrations.

A short description of experiment [6]: qHTS RealTime-Glo MT Cell Viability Assay in HEK293 cells - 24 hour (AID 1224886). Also: nearly all actives have a fitted effect of over 50% in size. Also: potency is read from the fitted curve at half-maximal effect. The gist of the method:
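Reads taken at 0, 8, 16, 24, 32 and 40 h from the same wells. HEK293 cells (600/well) carried RealTime-Glo reagents from seeding, with compound added after a 5 h settle at 37 C.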

Experiment [7] is described as follows: qHTS RealTime-Glo MT Cell Viability Assay in HEK293 cells - 8 hour (AID 1224887). Also: top concentration of the series differs between compounds; nearly all actives have a fitted effect of over 50% in size. The gist of the method: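 qHTS format; HEK293 cells with NanoLuc/prosubstrate reagent, 37 C/5% CO2 for 5 h pre-dosing; compounds 23 nL in DMSO; luminescence at each time point reflects viable cells.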
Experiment [8] can be described thus: A CellTox Green Cytotoxicity Assay to monitor cytotoxicity in HEK293 cells - 16 hour (AID 1224888). Also: nearly all actives have a fitted effect of over 35% in size. Also: potency is read from the fitted curve at half-maximal effect. The method in brief: as §1
Experiment [9] is described as follows: qHTS RealTime-Glo MT Cell Viability Assay in HepG2 cells - 0 hour (AID 1224889). Also: nearly all actives have a fitted effect of over 50% in size. The method in brief:
as §3

Experiment [10] is described as follows: A CellTox Green Cytotoxicity Assay to monitor cytotoxicity in HepG2 cells - 8 hour (AID 1224890). Also: nearly all actives have a fitted effect of over 45% in size. Also: potency is read from the fitted curve at half-maximal effect. The gist of the method: as §2

Structures are written as SMILES. Results filed as inconclusive are left out. Calls of active or inactive are those of the source. Calls follow the shape of the dose curve; as a rule, active = well fitted curve in the direction sought with a large enough effect in the repeat runs; inconclusive = weak or mixed curves; inactive = no such curve, though single readings can be large; an effect the other way counts as inactive or inconclusive.

`N#CCc1ccc(Cl)cc1Cl`: the Potency entry in [1], in experiment [2], in experiment [3], in experiment [4], in experiment [5] and in [6] was “inactive” throughout. Also, the Potency entry in experiment [7], in [8], in [9] and in [10] was “inactive” in each case.

With `CC(CCC(=O)O)C(=O)O` (stereo unspecified), the Potency entry in experiment [1], in experiment [2], in [3], in experiment [4], in experiment [5] and in [6] was “inactive” each time. In addition, the Potency result in experiment [7], in experiment [8], in [9] and in experiment [10] was “inactive” in each case.

As for `COc1ccc(OC(=O)N(CC(=O)O)Cc2ccc(OCCc3nc(-c4ccccc4)oc3C)cc2)cc1`, the Potency entry in experiment [1], in experiment [2], in experiment [3], in experiment [4], in experiment [5] and in experiment [6] was “inactive” in each case. In addition, the Potency entry in [7], in experiment [8], in experiment [9] and in [10] was “inactive” in each case.

In the case of `C[C@]1(Cn2ccnn2)[C@H](C(=O)O)N2C(=O)C[C@H]2S1(=O)=O`, the Potency result in experiment [1], in experiment [2], in experiment [3], in experiment [4], in experiment [5] and in [6] was “inactive” in each case. Further, the Potency entry in experiment [7], in experiment [8], in experiment [9] and in experiment [10] was “inactive” each time.

For the molecule `O=C1c2ccccc2C(=O)C1c1ccc(Br)cc1`, the Potency result in [1], in experiment [2], in [3], in experiment [4], in experiment [5] and in experiment [6] was “inactive” each time. For the same molecule, the Potency result in experiment [7], in experiment [8], in experiment [9] and in [10] was “inactive” in each case.

As to `Cc1ccccc1S`, the Potency result in [1], in experiment [2], in experiment [3], in experiment [4], in experiment [5] and in experiment [6] was “inactive” in each case. Further, the Potency result in experiment [7], in experiment [8], in experiment [9] and in experiment [10] was “inactive” throughout.

Regarding `c1ccc2c(c1)CCc1ccccc1N2`, in [1], the Potency is 49.2 µM (active). Besides, the Potency entry in [2], in experiment [3], in experiment [4], in experiment [5], in experiment [6] and in [7] was “inactive” throughout. In addition, the Potency entry in experiment [8] and in experiment [10] was “inactive” in each case.

On to `CC(=O)OCC[N+](C)(C)C`, for which the Potency entry in [1], in experiment [2], in [3], in experiment [4], in experiment [5] and in [6] was “inactive” each time. Besides, the Potency result in experiment [7], in experiment [8], in [9] and in experiment [10] was “inactive” in each case.

In the case of `Cc1cccc(O)c1N`, the Potency entry in [1], in experiment [2], in [3], in experiment [4], in [5] and in experiment [6] was “inactive” throughout. For the same molecule, the Potency entry in [7], in experiment [8], in experiment [9] and in experiment [10] was “inactive” each time.

Take `CCCCCCCCCCCCCCN(CCO)CCO`: the Potency is 38.9 µM (active) in experiment [1]; 19.5 µM (active) in [3]; 54.9 µM (active) in experiment [4]; 43.6 µM (active) in [5]; 21.9 µM (active) in experiment [6]; 54.9 µM (active) in [8]. Moreover, in [10], the Potency is 54.9 µM (active). For the same molecule, the Potency result in [2] and in experiment [9] was “inactive” each time.

For the molecule `CCN(CC)CCNC(=O)COc1ccc(OC)cc1`, the Potency entry in experiment [1], in experiment [2], in experiment [3], in experiment [4], in experiment [5] and in experiment [6] was “inactive” each time. Further, the Potency result in experiment [8], in [9] and in experiment [10] was “inactive” in each case.

As for `Nc1ncnc2c1ncn2[C@H]1CC[C@@H](CO)O1`, the Potency result in [1], in [2], in experiment [3], in experiment [4], in experiment [5] and in experiment [6] was “inactive” in each case. Moreover, the Potency entry in experiment [8], in experiment [9] and in experiment [10] was “inactive” in each case.

Take `OCCOCC#CCOCCO`: the Potency entry in experiment [1], in experiment [2], in [3], in experiment [4], in experiment [5] and in experiment [6] was “inactive” each time. The Potency result in experiment [7], in experiment [8] and in [10] was “inactive” in each case.

Turning to `Cc1ccc(C(C)(C)O)cc1`, the Potency result in experiment [1], in [2], in experiment [3], in experiment [4], in [5] and in experiment [6] was “inactive” each time. Moreover, the Potency entry in experiment [8], in experiment [9] and in experiment [10] was “inactive” each time.

As for `C[C@@H]1CN(CCCn2c3ccccc3c3ccccc32)C[C@H](C)N1`, the Potency is 23.9 µM (active) in experiment [1]; 23.9 µM (active) in experiment [3]; 23.9 µM (active) in [4]; 23.9 µM (active) in [5]; 23.9 µM (active) in [6]; 21.3 µM (active) in [8]. Besides, the Potency result in experiment [2] is “inactive”.

In the case of `CN(C)CCC=C1c2ccccc2C=Cc2ccccc21`, the Potency result in experiment [1], in experiment [2], in [4], in [5], in experiment [6] and in experiment [7] was “inactive” each time. In addition, the Potency entry in [8] and in experiment [10] was “inactive” throughout. Further, in experiment [3], the Potency is 23.9 µM (active).

Consider `O=c1[nH]c2ccc(Cl)cc2o1`, for which the Potency result in experiment [1], in [2], in experiment [3], in experiment [4], in [5] and in experiment [6] was “inactive” throughout. The Potency result in [8], in experiment [9] and in [10] was “inactive” throughout.

Take `C=CCc1ccccc1OCC(O)CNC(C)C` (stereo unspecified): the Potency result in [1], in [2], in experiment [3], in [4], in experiment [5] and in [6] was “inactive” throughout. For the same molecule, the Potency entry in experiment [7], in experiment [8] and in experiment [10] was “inactive” throughout.

Consider `CC(O)c1ccccc1` (stereo unspecified), for which the Potency entry in experiment [1], in experiment [2], in experiment [3], in experiment [4], in experiment [5] and in experiment [6] was “inactive” in each case. Further, the Potency result in [7], in [8] and in [10] was “inactive” throughout.

Turning to `COc1cc(C(=O)NC2CCN(C)CC2)ccc1Nc1ncc2c(n1)N(C1CCCC1)CC(F)(F)C(=O)N2C`, the Potency in experiment [1] is 35.7 µM (active); in experiment [3] it was 25.2 µM (active); in experiment [4] it was 17.9 µM (active); in experiment [5] it was 40 µM (active); in experiment [6], 0.1 µM (active); in experiment [8] it was 17.9 µM (active). In [10], the Potency is 50.4 µM (active). For the same molecule, the Potency result in [2] and in experiment [9] was “inactive” in each case.

Turning to `CC(=O)Nc1cc(S(=O)(=O)O)cc2cc(S(=O)(=O)O)c(N=Nc3ccccc3)c(O)c12`, the Potency entry in experiment [1], in [2], in experiment [3], in experiment [4], in experiment [5] and in experiment [6] was “inactive” each time. Besides, the Potency result in experiment [8], in [9] and in [10] was “inactive” each time.

For the molecule `OC(CCN1CCCC1)(c1ccccc1)C1CCCCC1` (stereo unspecified), the Potency result in experiment [1], in experiment [2], in experiment [3], in experiment [4], in experiment [5] and in experiment [6] was “inactive” throughout. For the same molecule, the Potency result in experiment [8], in experiment [9] and in [10] was “inactive” throughout.

As to `O=C1NCCN1CCO`, the Potency result in [1], in experiment [2], in experiment [3], in experiment [4], in experiment [5] and in [6] was “inactive” each time. For the same molecule, the Potency entry in [8], in experiment [9] and in experiment [10] was “inactive” throughout.

As to `COC(=O)CCS`, the Potency result in [1], in experiment [2], in experiment [3], in [4], in experiment [5] and in experiment [6] was “inactive” each time. The Potency result in [8], in [9] and in experiment [10] was “inactive” in each case.

For the molecule `CCOc1cccc(-n2cc(C(=O)N3CCN(c4cc(C(=O)O)c5ccccc5c4)CC3)nc2-c2ccc(C)cc2)c1`, the Potency entry in experiment [1], in experiment [2], in experiment [3], in [4], in experiment [5] and in experiment [6] was “inactive” in each case. The Potency result in experiment [8], in experiment [9] and in experiment [10] was “inactive” in each case.
